# Source: the supplement of paper PMC6555819
# Columns and labels:
# Assay in all cases: PBM binding z-score (relative to random genomic background probes); higher = stronger binding; sequences stand for … in GC…GCGATTGACAGCGTAGAATGAAGG
# [1] = tested on: RARb homodimer (NR concentration 270 nM)
# How it was run: (§1)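 Binding buffer was PBS pH 7.4 with 2% milk, 0.02% Triton X-100, 1 mM DTT, 0.2 mg/mL BSA and 0.4 mg/ml salmon testes DNA. In it, ligand-free nuclear receptor dimers were incubated 1 h on custom Agilent 4×180K protein-binding microarrays carrying double-stranded probes. Antibodies against each partner (one per run) detected binding, and z-scores were calculated against random background probes after regression normalization of scanned fluorescence.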
# [2] = tested on: RARg:RXRa (NR concentration 270 nM, RXRa partner concentration 90 nM)
# How it was run: as §1
# [3] = tested on: RARg homodimer (NR concentration 270 nM)
# How it was run: as §1
# [4] = tested on: RXRa DBDmut IVT, anti-RXR (DBD mutation: RXRa K156A/R161A, NR concentration 90 nM)
# How it was run: as §1
# [5] = tested on: RXRa homodimer (NR concentration 180 nM)
# How it was run: as §1
# [6] = tested on: THRa:RXRa (NR concentration 90 nM, RXRa partner concentration 90 nM)
# How it was run: as §1
# [7] = tested on: THRa homodimer (NR concentration 90 nM)
# How it was run: as §1
# [8] = tested on: VDR:RXRa (NR concentration 270 nM, RXRa partner concentration 90 nM)
# How it was run: as §1
# [9] = tested on: VDR homodimer (NR concentration 270 nM)
# How it was run: as §1
Sequence,PBM binding z-score [1],PBM binding z-score [2],PBM binding z-score [3],PBM binding z-score [4],PBM binding z-score [5],PBM binding z-score [6],PBM binding z-score [7],PBM binding z-score [8],PBM binding z-score [9]
TCGTGTAGATCAACAGGAGGTTAAGAAAGATCGA,0.472,0.729,0.231,-0.0769,0.672,0.819,-0.773,0.314,-0.463
TCATATAGGTAAATGTGAAAGTCGAACGATATGA,-0.396,0.293,0.464,0.849,0.579,-0.0536,-0.354,0.491,0.207
ATACCAAGGTGGTCGTGAGGTCGTTGATACTAAC,1.63,1.25,0.566,0.422,1.53,3.02,2.64,2.79,3.47
TTACCAAGGTGAGCTCAGGTCGTTGATCCAACTC,1.03,0.577,0.405,-0.211,0.652,4.12,1.43,1.81,0.416
GCAACGAGGGCAAGTTGATAGCAGAGTTTGATGG,1.66,1.61,1.77,2.2,0.98,1.36,0.152,0.955,1.66
CCTACTGGGCCGTCAGGTCATTGATATCAACGTT,2.18,1.33,1.37,0.28,1.11,3.18,3.49,1.32,1.16
CAAGCTAGGTCACCGGAAGGTCAAAGTCCGCATG,5.19,8.48,7.81,1.93,6.91,4.5,2.79,6.18,3.87
TCATATCGGTAAAAGGTGAAAGTCGGTGTGGTAA,2.12,1.68,0.807,1.6,2.29,1.4,0.504,1.54,0.635
ACTATTTGTTGACTTAGGGCAACCGATACGACGC,1.01,0.754,1.08,0.742,0.588,1.12,0.816,0.227,0.486
TCTATTAGTTGACTAGGGCAACCGAAACAGCGGA,0.778,0.736,0.586,1.31,0.703,0.514,0.147,0.704,0.286
GCGACTGGGGAAAAGCAGGTTACCATAAGGTTGG,0.416,-0.0185,-0.445,-0.805,0.275,1.25,0.0418,-0.273,-0.6
CCTATTGGGCCAAAGGTCATTGATTCCAATGCTC,4.43,5.85,4.73,1.62,6.7,3.29,0.647,4.66,2.85
CCTACTAGGCCATTCAGAGGTCATTGATCATATG,4.46,4.99,3.55,2.14,4.11,3.42,2.03,4.33,3.93
CCTCGCAGGCCAATCTGGGTCACTCAAGGCTTGA,2.37,1.18,1.63,0.29,0.763,3.93,0.712,0.596,0.14
AAATGTAGGTTATCGGGTCATTCAGTTTGCGCAT,3.09,3.27,2.33,1.88,3.42,3.41,2.84,5.22,4
GCGACTGGGGCAAAGCCGGTTACCATAAGGTTGG,0.363,-0.242,0.26,-0.988,-0.295,0.48,-0.526,-0.76,-0.688
ATCTCTAGTTAAAGATAGTTCAGTGAATGCAAAT,1.14,0.636,0.66,0.396,0.579,0.486,0.212,1.04,0.858
TCTTGTAGATCAAGCAGGTTAATAAAGCCTGAGT,-0.223,-0.313,-0.28,0.435,0.2,0.0183,-0.531,0.675,0.0475
ATCTCTAGGTAAGGCTCAGTTCAGTGAAGAACGC,0.805,0.0838,-0.0338,0.317,-0.0677,0.831,0.732,0.553,1.36
TCTAGTTGGTCACGGAGGTCAGACACGACGGGTA,3.9,3.72,3.75,1,3.4,2.79,1.39,4.68,1.56
TCATAGAGGTAAACAGGTGAAAGTCCGTAAGTTA,0.716,0.649,0.356,1.07,1.1,0.843,-0.0526,0.83,-0.0713
CCTAGCAGGCCAATCTGGGTCACCCAAGGCTTGA,2.55,1.34,1.38,-0.396,1.07,3.92,0.793,0.707,-0.51
AGAATGAGGTTACCAAAGATCAGCGAAACGCTTG,0.525,2.03,1.45,1.07,2.44,2.73,0.456,1.33,0.187
TTTCGGAGGACACGAAAGGTCAGAGCTCGACATC,4.68,4.88,5.29,0.16,4.66,3.85,1.39,3.54,1.04
TCTGCTAGGTCAGTTGCTCAGCTAACGAGCTGCC,1.89,2.18,3.06,0.567,0.527,1.01,-0.484,-0.466,-0.87
ACAGACAGGTTATGAAGGTAACTCAGGCTATCAT,0.833,0.914,0.793,0.197,0.932,1.51,0.368,1.3,0.373

Sequence,PBM binding z-score [1],PBM binding z-score [2],PBM binding z-score [3],PBM binding z-score [4],PBM binding z-score [5],PBM binding z-score [6],PBM binding z-score [7],PBM binding z-score [8],PBM binding z-score [9]
GCTGCTGGGTCAGGTTGGTCAGCTAACGGGTACG,2.57,1.94,2.78,-0.0156,0.839,1.21,0.312,0.554,0.573
CGAACTAGGTCATTGACAGGAGAGTGAATAGTAA,2.29,3.65,4.2,2.21,2.23,2.48,0.629,1.62,0.844
TGAATGAGGTTATAAGATCAGGGATCGTTGCAAA,-0.0683,1.33,0.782,0.362,2.09,1.68,0.0696,0.956,0.406
TAGCCTAGGTCATTGGGCCAGTATCGTACGCATC,2.91,3.85,4,1.73,2.84,2.87,1.01,2.37,1.43
AGTCAAGGTTCATCTAGGTAACGTAAGATATGCT,2.09,3.09,2.93,4.77,3.54,3,0.474,4.56,5.03
ATCGAAAGGTCGACGAGGTGAGTGTACACCGTTT,3.22,4.45,4.1,1.71,4.92,3.71,1.21,5.55,1.52
GCTGCTAGGCCAACTGATGGTCAGCTAAAGCTCG,0.279,0.0424,0.383,-0.307,-0.651,-0.291,-1.08,-0.87,-1.03
TAGCCTAGGTCAGATCGGGCAAGTATACGCTATA,2.01,2.85,3.43,-0.344,1.29,2.98,-0.283,0.761,-0.339
CTAGAAAGGTCGTGCTCAGGTGAGTATACCAAAC,2.93,4.96,3.62,2.16,4.44,4.02,0.909,3.1,0.842
AGAATGAGGTTAAGATCAGTGAAACAGAATACAT,0.841,2.07,1.34,0.64,2.31,2.31,0.766,1.47,0.283
TCTTGTAGATCAGCAGGTTAAGAACGCTGGCCAA,-0.0185,-0.0606,-0.396,0.288,0.146,-0.0457,-0.571,0.123,-0.247
TCGCGGAGGACACGAAGGTCAGAGCTTTCCAGAG,3.67,3.06,3.52,0.372,1.64,2.62,0.443,2.1,1.19
ACTAGGAGGCCAAGGGTCACTCAAGATTAGTCCG,3.93,4.72,4.05,0.5,4.48,2.63,0.41,2.98,1.51
TCTTGTAGATTAACAGGAGGTTAAGAAAGATCGA,0.36,0.787,0.386,0.566,1.05,1.03,-0.287,0.91,0.0136
CTCGAAAGGTCGTGCTCACGTGAGTATACCAAAC,2.82,4.15,3.6,1.95,4.71,2.41,-0.0324,3.23,1.06
CAGCCTAGGTCAGGGCCAGCATAGGAGGAACGTT,2.41,2.93,3.78,-0.352,1.57,1.95,0.423,0.0584,-0.327
ATCGAAGGGTCGAGGTGAGTATAGAGAAAGGGAA,1.75,2.29,2.48,0.466,2.29,2.17,0.731,1.37,0.278
CTGAGTAGGTTATGGGGCATTCAGGCAACGGTGA,0.905,0.544,0.679,-0.017,0.713,0.647,-0.0528,0.0973,-0.0687
CTCGAAAGGTCGGTTGAAGTGAGTATACGGATAA,1.72,2.38,2.65,0.742,1.98,1.42,0.13,1.23,0.557
TCTTGTAGACCAATAGAGGTTAAGAAAGTGCGCT,1.42,0.922,0.638,0.754,1.37,1.66,-0.31,1.82,0.345
ATCGAAAGGTCGTGAGGTGAGTGTACAGAAAGGC,3.06,4.52,4.11,1.26,5.06,3.48,1.71,3.63,1.41
CGTCCAAGGTCCTAGGAGGTCAGTGAAGACAGAT,2.93,2.53,2.38,0.216,2.14,4.08,0.834,2.88,1.06
CCTACTGGGCCATTCAGAGGTCATTGACCATATG,4.16,4.57,3.23,0.945,3.98,3.28,1.45,3.83,3.34
GATAGCAGGCCATTTGGGTCACTCAATGACGGGC,1.92,1.22,1.5,0.215,0.841,1.87,0.437,1.07,0.542
CTCGAAAGGTCGGTTGAGGTGAGAATACGGATAA,2.21,3,3.18,0.839,2.33,4.84,1.13,2.26,0.742
ATCGAAAGATCGACGAGGTGAGTATACACCGTTT,-0.514,0.223,0.471,-0.641,0.512,1.14,0.311,0.0445,-0.18
